Assay outcomes (PubChem)
ADAM10 inh – ADAM10 inhibition, QFRET primary screen; recombinant ADAM10, EDANS/DABCYL FRET peptide cleavage, 3 h; O14672; AID 720582; inhibition, % at 7 µM; hit rate 0.62% among 370,000;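 active = inhibition above a per-campaign cutoff equal to the mean of compounds falling between control-based bounds plus 3 SD, cut at about 20% in these data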;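 also: 0% = DMSO wells while the 100% control is not disclosed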
ADAM17 inh – inhibitors of human ADAM17; hit rate 0.83% among 370,000; AID 720648; inhibition, % at 6.95 µM; recombinant ADAM17, EDANS/DABCYL FRET peptide cleavage; P78536;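 active = inhibition above the mean of compounds lying between control limits plus 3 SD, set per campaign, cut at about 8.5% in these data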;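 also: 0% = DMSO-only wells as the low control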
FAS-TE inh – FAS thioesterase (human) inhibition; hit rate 0.67% among 360,000; recombinant FAS-TE, OMFH fluorogenic substrate, fluorescence endpoint; P49327; AID 602261; inhibition, % at 15 µM;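 active = compounds whose normalised, plate-corrected inhibition of enzyme fluorescence in the single-dose primary screen is 50% or more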;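 also: 0% = DMSO with enzyme and 100% = substrate without enzyme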
GRIN3A LBD mod – NR3A (human) ligand-binding domain modulation | NR3A LBD differential scanning fluorimetry, Tm shift; 0% = protein alone, 100% = glycine-bound protein | Tm shift relative to glycine control, % at 25 µM | hit rate 2.5% among 340,000;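 active = melting temperature shift of at least 10% of the positive control shift, at one fixed dose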
sPLA2-III inh – Blocks human group III sPLA2 activity | QFRET BODIPY PC-A2 liposome hydrolysis, fluorescence | inhibition, % at 12.2 µM | hit rate 0.56% among 370,000;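 active = inhibition above mean plus 3 SD of compounds lying within the high and low control bounds, cut at about 19% in these data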;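 also: 0% = median of test compound wells and 100% = no enzyme DMSO wells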
FAS-TE inh conf – confirmation of human fatty acid synthase thioesterase inhibitors. shares compounds with FAS-TE inh. recombinant FAS-TE, OMFH fluorogenic substrate, fluorescence. inhibition, % at 15 µM. hit rate 45% among 2,300;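 active = compounds inhibiting the enzyme by at least 50% at 15 µM in any one of the replicates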;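 also: 0% = enzyme with DMSO only and 100% = wells lacking enzyme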
Numbers without * were called inactive. Hits are enriched below; roughly 4.3% of the tested compounds scored in any of these assays.

C=CCNC(=O)N1CCN(Cc2nc3ccccc3c(=O)[nH]2)CC1 was read as ADAM10 inh -8, ADAM17 inh 0 and sPLA2-III inh 5.
Cc1ccc(/C=C2\CCOC2=O)cc1 was read as ADAM10 inh -2, ADAM17 inh -4, FAS-TE inh -1 and sPLA2-III inh 11.
CN(C)S(=O)(=O)c1cccc(NC(=O)COC(=O)c2ccc3c(c2)OCO3)c1 was read as ADAM10 inh 2, ADAM17 inh -2, FAS-TE inh 2, GRIN3A LBD mod -4 and sPLA2-III inh -14.
Screening O=C(Nc1ccc(OCc2ccccc2)cc1)c1ccccc1 returned ADAM10 inh -9, ADAM17 inh -2, FAS-TE inh -6, GRIN3A LBD mod -7 and sPLA2-III inh 0.
Screening Cc1cc2occ(CC(=O)N(C)CC(=O)Nc3c(C)cccc3C)c2cc1C returned ADAM10 inh -1, ADAM17 inh -2, FAS-TE inh 0, GRIN3A LBD mod -1 and sPLA2-III inh -11.
For COc1ccc(-c2c([C@H]3[C@H]4C=CC[C@@H](C)[C@@H]4C(=O)N3Cc3ccccc3)ccc3ccccc23)cc1OC the results were ADAM10 inh 8, ADAM17 inh -2, FAS-TE inh 55*, GRIN3A LBD mod -1, sPLA2-III inh -1 and FAS-TE inh conf 14.
Screening Cc1ccc(OCC(=O)NNC(=O)c2ccoc2C)c(Br)c1 returned ADAM10 inh 2, ADAM17 inh -2, FAS-TE inh -1, GRIN3A LBD mod -3 and sPLA2-III inh -8.
For Cc1cc(-c2nnc(SCC(=O)Nc3ccccc3F)n2N)n[nH]1 the results were ADAM10 inh -8, ADAM17 inh 2, FAS-TE inh -3, GRIN3A LBD mod -3 and sPLA2-III inh 1.
`C[C@@H]1CCCCO[C@H](CN(C)C(=O)Nc2cccc3ccccc23)[C@@H](C)CN([C@H](C)CO)C(=O)c2cc(NC(=O)c3ccccc3)ccc2O1` gave ADAM10 inh -26, ADAM17 inh -10, FAS-TE inh 78*, sPLA2-III inh -6 and FAS-TE inh conf 0.
Screening COC(=O)C(CCCCNC(=O)c1ccc([N+](=O)[O-])cc1)NC(=O)c1ccc([N+](=O)[O-])cc1 (configuration not stated) returned ADAM10 inh 10, ADAM17 inh 3, FAS-TE inh 50*, GRIN3A LBD mod 4, sPLA2-III inh -2 and FAS-TE inh conf 52*.
For Cc1ccc(C(=O)NCC(=O)OCc2nnc(-c3ccc([N+](=O)[O-])cc3)o2)cc1 the results were ADAM10 inh -7, ADAM17 inh 0, FAS-TE inh 68*, sPLA2-III inh -1 and FAS-TE inh conf 53*.
Screening CNC(=O)C[C@@H]1CC[C@@H]2[C@H](COc3ccc(NC(=O)c4cccc(F)c4)cc3C(=O)N2C)O1 returned ADAM10 inh -1, ADAM17 inh -4 and sPLA2-III inh 4.
For CC(C)(C)C(=O)OCc1ccc(C2=CC(=O)CC(C)(C)C2=O)cc1 the results were ADAM10 inh -11, ADAM17 inh -7, FAS-TE inh 82*, sPLA2-III inh -2 and FAS-TE inh conf 82*.
O=C(CSc1nnc(-c2ccccn2)n1Cc1ccco1)c1ccc(-c2ccccc2)cc1 was read as ADAM10 inh 6, ADAM17 inh 3, FAS-TE inh 51*, GRIN3A LBD mod 1, sPLA2-III inh -22 and FAS-TE inh conf 17.
Screening CN(C(=O)COC(=O)c1c2c(nc3ccccc13)/C(=C/c1cccc([N+](=O)[O-])c1)CCC2)C1CCS(=O)(=O)C1 (configuration not stated) returned ADAM10 inh 8, ADAM17 inh -2, FAS-TE inh 67*, GRIN3A LBD mod 3, sPLA2-III inh -3 and FAS-TE inh conf 14.
`CCOC(=O)[C@]12CCCC3=C1N(CCC3)C(=O)[C@@H](CC(=O)NCCCOC)C2` gave ADAM10 inh 3, ADAM17 inh -1 and sPLA2-III inh 7.
